# PKA-R2B act: PKA-R2B complex activation; actives 0.079% (n = 340,000); activation, % at 11.4 µM; P22694+P31323; PKA-R2B holoenzyme dissociation, Cy5-IP20 fluorescence polarization; R2B truncated from residue 108, S112A mutant; 0% DMSO only, 100% 113 µM cGMP;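 active = activation above a cutoff set at the mean over all compounds plus 3 SD, cut at about 18% in these data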;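 note: higher means more holoenzyme dissociation and a rise in polarization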
# PAFAH1B3 FP inh: inhibitors of human PAFAH1B3. Q15102. recombinant PAFAH1B3, FP-rhodamine probe, fluorescence polarization. inhibition, % at 3.39 µM. actives 0.28% (n = 340,000);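 active = inhibition above the screen-wide average of all tested compounds plus 3 SD, cut at about 25% in these data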
# PKA-R1A activ: PKA-R1A complex activation. activation, % at 11.4 µM. PKA-R1A dissociation, Cy5-IP20 fluorescence polarization; scaled: DMSO 0%, 113 µM cGMP 100%. actives 0.083% (n = 340,000). AID 504707;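 active = percent activation above the mean of all tested compounds plus 3 SD, cut at about 19% in these data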;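 note: higher means more PKAc released from R1A so a rise in polarization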
# PAFAH2 inh: inhibitors of human PAFAH2 | Q99487 | inhibition, % at 3.39 µM | recombinant PAFAH2, FP-rhodamine activity probe, fluorescence polarization | actives 0.99% (n = 340,000);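 active = inhibition above the mean over all tested compounds plus 3 SD, cut at about 30% in these data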;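 note: inhibitors block probe labeling of enzyme so polarization drops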
# pPAFAH inh: pPAFAH (human) enzyme inhibition; inhibition, % at 3.39 µM; actives 1.5% (n = 330,000); AID 463082; recombinant pPAFAH, FP-rhodamine probe fluorescence polarization;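 active = inhibition above the mean inhibition across the screen plus 3 SD, cut at about 25% in these data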;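 note: inhibitors block binding of the rhodamine activity-based probe so polarization drops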
# Target sequence (Q13093 whole entry, looked up): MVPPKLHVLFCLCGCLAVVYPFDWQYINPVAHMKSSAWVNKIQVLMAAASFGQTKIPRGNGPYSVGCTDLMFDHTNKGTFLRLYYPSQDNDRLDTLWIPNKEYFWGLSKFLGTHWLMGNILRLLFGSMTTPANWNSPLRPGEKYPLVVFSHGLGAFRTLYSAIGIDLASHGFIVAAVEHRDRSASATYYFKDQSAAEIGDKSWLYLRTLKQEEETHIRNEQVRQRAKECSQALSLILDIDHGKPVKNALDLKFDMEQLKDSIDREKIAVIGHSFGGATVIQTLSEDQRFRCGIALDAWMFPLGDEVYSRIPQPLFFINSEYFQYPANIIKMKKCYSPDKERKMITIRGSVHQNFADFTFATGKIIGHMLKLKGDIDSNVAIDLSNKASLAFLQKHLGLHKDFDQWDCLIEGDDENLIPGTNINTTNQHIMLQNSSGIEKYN
# PAFAH1B2 inh: blocks human PAF acetylhydrolase 1b catalytic subunit 2 | P68402 | recombinant PAFAH1B2, FP-rhodamine activity probe, fluorescence polarization | inhibition, % at 3.39 µM | actives 1.2% (n = 340,000) | AID 492953;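 active = inhibition above the mean of all tested compounds plus 3 SD, cut at about 24% in these data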
# A number is an active result; n = inactive; x = no result shown. Compounds with a hit are over-represented: about 2.6% of the library has one in this group of screens.
SMILES,PKA-R2B act,PAFAH1B3 FP inh,PKA-R1A activ,PAFAH2 inh,pPAFAH inh,PAFAH1B2 inh
COC(=O)c1cc(S(=O)(=O)N2CCN(c3ccc(OC)cc3)CC2)cn1C,n,n,n,n,n,n
CC(=O)N1CCN(c2ccc(NCc3cccc4ccccc34)cc2)CC1,n,n,n,n,31,n
COc1ccc(S(=O)(=O)N2CCOCC2)cc1NC(=O)Cc1coc2cc(C)c(C)cc12,n,n,n,n,n,n
O=C(Cn1cc(C(F)(F)F)ccc1=O)Nc1ccccc1,n,n,n,n,n,n
CC(C)C(=O)Nc1csc(C(F)(F)F)c1-c1ccccc1,n,n,n,n,n,27.2
CCc1cc(S(=O)(=O)N2CCN(C(=O)c3ccco3)CC2)ccc1OC,n,n,n,n,n,n
Cc1c(Cl)cccc1NC(=O)CSCc1cc(=O)[nH][nH]1,n,n,n,n,24.9,n
O=C(O)c1cccc(S(=O)(=O)Nc2cc(Cl)ccc2Cl)c1,n,n,n,n,n,24.2
COc1ccc(C2C(C#N)=C(N)Oc3cc(N)ccc32)cc1 (stereo not drawn),n,n,n,n,x,n
CCN(CC)c1ccc(/C=N/NC(=O)Nc2ccccc2)cc1,n,n,n,n,n,n
O=S(=O)(NC(=NCCc1ccc(Cl)cc1)c1ccccc1Cl)c1cccs1,n,n,n,n,n,47.5
Cc1ccc(NS(=O)(=O)c2ccc(C(=O)N3CCN(c4ccccn4)CC3)cc2)cc1,n,n,n,n,25.3,n
COc1cc(NC(=O)CN2C(=O)CSc3ccc(S(=O)(=O)N4CCCC4)cc32)cc(OC)c1,n,n,n,n,n,n
Cc1ccc(S(=O)(=O)NCCc2cc3ccc(C)cc3[nH]c2=O)cc1,n,n,n,n,n,27
CC(C)Oc1ccc(CNS(=O)(=O)c2csc(C(N)=O)c2)cc1,n,n,n,n,n,n
O=C(COC(=O)c1ccc(Cl)nc1)Nc1ccc(S(=O)(=O)N2CCCC2)cc1,n,n,n,n,n,n
CCn1c(C)cc(/C=C2\NC(=O)N(Cc3ccc(Cl)cc3)C2=O)c1C,n,n,n,n,n,n
COC(=O)c1sccc1NC(=O)c1ccc(C(C)C)cc1,n,n,n,n,n,n
O=C(O)c1ccc(/C=C2\SC(=S)N(NC(=O)c3ccccc3)C2=O)cc1,n,n,n,n,n,n
Cc1ccc(C(=O)c2c(C)oc3c2C(=O)C(=O)c2ccccc2-3)cc1,n,n,n,n,26,n
Nc1ccccc1SCCS(=O)(=O)c1ccc(Cl)cc1,n,n,n,n,n,28
CCc1cccc(Nc2cnn(C34C[C@@H]5C[C@@H](CC(CC(=O)O)(C5)C3)C4)c(=O)c2Cl)c1,n,n,n,n,n,32.3
COc1ccc(/C=C2\SC(=S)N(CCC(=O)Nc3ccccc3C(=O)O)C2=O)cc1,n,n,n,n,n,n
O=C(CNS(=O)(=O)c1ccccc1)NCC(=O)OCc1ccc(C(=O)c2ccccc2)cc1,n,n,n,n,n,n
C[C@H](O)[C@@H]1C(=O)N2CCc3c([nH]c4ccccc34)[C@@H]2C[C@@H]1N(C)Cc1ccc2c(c1)OCO2,n,x,n,x,x,x
SMILES,PKA-R2B act,PAFAH1B3 FP inh,PKA-R1A activ,PAFAH2 inh,pPAFAH inh,PAFAH1B2 inh
S=C(Nc1ccc(Cl)c(Cl)c1)N1CCCC1,n,n,n,n,n,n
CC(C)NC(=O)c1ccc(CSCc2ccccc2Cl)o1,n,n,n,n,n,n
Cc1ccc(CCNC(=O)CCNS(=O)(=O)c2ccc3c(c2)oc(=O)n3C)cc1,n,n,n,n,n,n
N#CC(c1ccc(=O)[nH]n1)c1ccc(Cl)cc1Cl (stereo not drawn),n,n,n,n,34.0,n
CSc1ccc(CN(C)C(=O)c2ccc(S(=O)(=O)Nc3c(C)n(C)n(-c4ccccc4)c3=O)cc2)cc1,n,n,n,n,x,n
CN(C(=O)c1cccc(COc2ccc(Cl)cc2Cl)c1)c1ccccc1,n,n,n,n,n,26.6
COc1ccc(NC(=O)N/C=C/c2ccco2)cc1,n,n,n,n,n,n
C[C@@H]1COC(=O)[C@@H](Cc2ccc(F)cc2)C/C=C\C[C@@H](CC(=O)N[C@H](CO)Cc2ccccc2)C(=O)N1,n,n,n,n,n,n
O=C(c1ccc(S(=O)(=O)Nc2ccccc2)cc1)N1CCCC(C(F)(F)F)C1 (stereo not drawn),n,n,n,n,27.9,n
COc1ccccc1NC(=O)COC(=O)C12CC3CC(CC(Br)(C3)C1)C2,n,n,n,n,n,30
COC(=O)C1CCN(C(=O)CN(C)Cc2ccc(C(C)(C)C)cc2)CC1,n,n,n,n,n,n
Cc1ccc(S(=O)(=O)c2nc(S(C)(=O)=O)sc2N2CCC(C)CC2)cc1,n,n,n,n,n,n
C=CCn1c(C)nc2c(cnn2-c2ccccc2)c1=O,n,n,n,n,n,n
COc1ccc(-n2nnnc2SCC(N)=O)cc1,n,n,n,n,n,n
Cc1cc(F)ccc1S(=O)(=O)N1CCCOC1CNC(=O)C(=O)NCCc1ccccc1 (stereo not drawn),n,n,n,n,n,27
CCc1ccc(C2C(C#N)=C(N)SC(N)=C2C#N)s1,n,n,n,n,n,n
CCOC(=O)/C(=N/Nc1ccc(C)cc1)S(=O)(=O)c1ccc(Cl)cc1,n,n,n,n,n,n
O=c1ccc2ccc(Oc3ccc([N+](=O)[O-])cc3Cl)cc2o1,n,n,n,n,30.4,n
COc1ccccc1NC(=O)c1cc2c(CO)cnc(C)c2oc1=Nc1ccc(OC)c(OC)c1,n,n,n,n,25,n
Cc1ccc(C)c(OCc2cc(C(=O)N(C)Cc3nccs3)no2)c1,n,n,n,n,n,n
Cc1ccc(S(=O)(=O)NCCC(=O)Nc2ccc(Cl)c(Cl)c2)cc1C,n,n,n,n,n,25
CC(C1CC2CCC1C2)n1c(-c2ccco2)n[nH]c1=S (stereo not drawn),n,n,n,n,n,27.0
O=C(NCCO)c1cc2cc(Cl)cc(Cl)c2oc1=O,n,n,n,n,n,n
OCCCn1c(CCNc2nc(-c3ccc(Cl)cc3)cs2)nc2cc(C(F)(F)F)ccc21,n,n,n,n,n,27
Cc1ccc2c3c(cccc13)-c1ccccc1C2=O,n,n,n,n,n,n
CC(=O)c1sc(N/N=C\c2c(O)ccc3ccccc23)nc1C,n,n,n,n,34,n
COc1ccc(CNC(=O)C23CC4CC(CC(Br)(C4)C2)C3)cc1,n,n,n,n,n,25.9
Clc1ccc(OCc2nc(-c3ccncc3)no2)cc1,n,n,n,n,n,26.9
CCOc1ccccc1C(=O)NCC(=O)NNC(=O)c1cccc(S(=O)(=O)Nc2ccc(OC)cc2)c1,n,n,n,n,26.4,n
O=C(Nc1ccc(F)cc1F)c1ccc2c(c1)OCCO2,n,n,n,n,n,n

# Compound activity as filed in PubChem.
